About 79,000 compounds went through this panel and 15% of them were active in at least one assay; those are over-represented in the sample as a whole. The source made the active and inactive calls. Rule as the data show it: active = growth inhibition above about 70%; inactive = the rest.
Legend:
[1] = NCI Yeast Anticancer Drug Screen. Data for the rad52 strain (AID 147);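 also: 0% = growth of vehicle-treated control cultures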; conditions: S. cerevisiae rad52 mutant growth inhibition, active compounds read high
How it was run: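 Read-out: growth inhibition versus vehicle-treated controls. Cells were a DNA repair-deficient yeast strain treated with compounds.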

[2] = NCI Yeast Anticancer Drug Screen. Data for the wt1 strain (AID 149);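 also: 0% = growth of vehicle-treated wt1 cultures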; conditions: S. cerevisiae wt1 strain (SPY 50644) growth inhibition, active compounds read high
How it was run: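 Yeast wt1 strain exposed to compounds; growth inhibition measured relative to vehicle-treated controls.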

[3] = NCI Yeast Anticancer Drug Screen. Data for the rad50EPP+ strain (AID 151);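 also: 0% = growth of vehicle-treated control cultures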; conditions: S. cerevisiae rad50 mutant strain, active compounds read high
How it was run: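 Growth inhibition read against vehicle controls in rad50EPP+ yeast, a strain altered in DNA damage repair, after compound exposure.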

[4] = NCI Yeast Anticancer Drug Screen. Data for the rad50 strain (AID 155);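 also: 0% = growth of vehicle-only cultures of the same strain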; conditions: S. cerevisiae rad50 strain growth inhibition, active compounds read high
How it was run: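 Yeast carrying a defined DNA repair defect were exposed to test compounds, and growth was compared with vehicle-treated controls to give percent inhibition.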

[5] = NCI Yeast Anticancer Drug Screen. Data for the mec2-1 strain (AID 157); conditions: S. cerevisiae mec2-1 strain, active compounds read high
How it was run: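 Yeast mec2-1 mutant treated with compound. Readout: growth inhibition vs vehicle controls.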

[6] = NCI Yeast Anticancer Drug Screen. Data for the rad14 strain (AID 159);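 also: 0% = growth of vehicle-treated control cultures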; conditions: S. cerevisiae rad14 strain growth inhibition, active compounds read high
How it was run: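 Yeast cells carrying a defined DNA-repair defect were exposed to compounds, and growth inhibition was calculated relative to vehicle-treated control cultures.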

[7] = NCI Yeast Anticancer Drug Screen. Data for the sgs1 mgt1 strain (AID 161);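 also: 0% = growth of cultures given vehicle only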; conditions: S. cerevisiae sgs1 mgt1 strain, active compounds read high
How it was run: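 Read-out: growth inhibition vs vehicle controls. Cells: mutant yeast strain deficient in DNA damage repair.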

[8] = NCI Yeast Anticancer Drug Screen. Data for the CLN2oe strain (AID 163);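 also: 0% = growth of vehicle-only control cultures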; conditions: S. cerevisiae CLN2oe strain, active compounds read high
How it was run: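 Read-out: yeast growth inhibition, expressed relative to vehicle-only controls. The strain bears an engineered cell-cycle alteration.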

[9] = NCI Yeast Anticancer Drug Screen. Data for the cln2 rad14 strain (AID 165);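 also: 0% = growth equal to vehicle treated cultures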; conditions: S. cerevisiae cln2 rad14 strain, active compounds read high
How it was run: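 cln2 rad14 yeast strain; compound exposure; growth inhibition read vs vehicle controls.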

[10] = NCI Yeast Anticancer Drug Screen. Data for the bub3 strain (AID 167); conditions: S. cerevisiae bub3 mutant strain, active compounds read high
How it was run: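 Compounds were applied to a genetically altered yeast strain carrying a cell-cycle control defect. Growth inhibition was scored against vehicle-treated controls.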

[11] = NCI Yeast Anticancer Drug Screen. Data for the wt2 strain (AID 169);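 also: 0% = growth of vehicle-treated yeast cultures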; conditions: S. cerevisiae wt2 strain growth inhibition, active compounds read high
How it was run: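 Read-out: growth inhibition versus vehicle-treated control cultures after compound exposure of the yeast strain.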

[12] = NCI Yeast Anticancer Drug Screen. Data for the mlh1 strain (AID 171);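 also: 0% = growth of vehicle-treated control cultures of the same strain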; conditions: S. cerevisiae mlh1 strain growth inhibition, active compounds read high
How it was run: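 Read-out: growth inhibition versus vehicle controls. Strain: engineered yeast with a defined DNA repair or cell cycle defect, compound-treated.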

[13] = NCI Yeast Anticancer Drug Screen. Data for the sgs1 strain (AID 173);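 also: 0% = growth of vehicle-only control cultures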; conditions: S. cerevisiae sgs1 mutant, active compounds read high
How it was run: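 Read-out: yeast growth inhibition relative to vehicle controls, following compound exposure of a strain with a defined DNA repair/cell cycle alteration.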

[14] = NCI Yeast Anticancer Drug Screen. Data for the mlh1 rad18 strain (AID 175); conditions: S. cerevisiae mlh1 rad18 strain growth inhibition, active compounds read high
How it was run: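 Yeast w/ defined DNA-repair lesions; compound exposure; growth vs vehicle controls → % inhibition.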

[15] = NCI Yeast Anticancer Drug Screen. Data for the rad18 strain (AID 177); conditions: S. cerevisiae rad18 mutant growth inhibition, active compounds read high
How it was run: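 Readout: growth inhibition vs vehicle controls. Cells: genetically altered yeast strain, DNA repair defect.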

[16] = NCI Yeast Anticancer Drug Screen. Data for the mgt1 strain (AID 153); conditions: S. cerevisiae mgt1 mutant growth inhibition, active compounds read high
How it was run: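 mgt1 yeast grown with test compound; read-out is growth inhibition versus vehicle-treated cultures.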

[17] = at 5.0 µM (retest, dose inferred, filed as 0.5)
[18] = at 50.0 µM (retest, dose inferred, filed as 5.0)

Measured: growth inhibition

O=c1[nH]cc(F)c(=O)[nH]1
inactive: [1]; at 1.2 µM 2% | [1]; at 3.7 µM 14% | [1]; at 11.0 µM 39% | [2]; at 1.2 µM -1% | [2]; at 3.7 µM -1% | [2]; at 11.0 µM 9% | [2]; at 33.0 µM 34% | [2]; at 100.0 µM 64% | [3]; at 1.2 µM 4% | [3]; at 3.7 µM 31% | [4]; at 1.2 µM 2% | [4]; at 3.7 µM 17% | [4]; [17] 26% | [4]; at 11.0 µM 43% | [5]; at 1.2 µM 11% | [5]; at 3.7 µM 12% | [5]; [17] 26% | [5]; at 11.0 µM 14% | [5]; at 33.0 µM 14% | [5]; at 50.0 µM 53.7% | [5]; at 100.0 µM 9% | [6]; at 1.2 µM 1% | [6]; at 3.7 µM 10% | [6]; at 11.0 µM 17% | [6]; at 33.0 µM 54% | [7]; [17] 53% | [7]; at 50.0 µM 49.6% | [8]; at 1.2 µM 21% | [8]; at 3.7 µM 23% | [8]; at 11.0 µM 21% | [8]; at 33.0 µM 19% | [8]; at 100.0 µM 18% | [9]; [17] 17% | [9]; at 50.0 µM 66.7% | [10]; at 1.2 µM 6% | [10]; at 3.7 µM 7% | [10]; [17] 2% | [10]; at 11.0 µM 5% | [10]; at 33.0 µM 19% | [10]; at 50.0 µM 44.6% | [10]; at 100.0 µM 3% | [11]; at 1.2 µM 1% | [11]; at 3.7 µM 17% | [11]; at 11.0 µM 58% | [12]; at 1.2 µM 4% | [12]; at 3.7 µM 8% | [12]; at 11.0 µM 23% | [13]; at 1.2 µM 10% | [13]; at 3.7 µM 44% | [14]; [17] 16% | [15]; at 1.2 µM 0% | [15]; at 3.7 µM 10% | [15]; at 11.0 µM 46% | [15]; at 33.0 µM 68%
active: [1]; at 33.0 µM 71% | [1]; at 100.0 µM 88% | [3]; at 11.0 µM 73% | [3]; at 33.0 µM 92% | [3]; at 100.0 µM 96% | [4]; at 33.0 µM 77% | [4]; [18] 89% | [4]; at 50.0 µM 93.2% | [4]; at 100.0 µM 91% | [5]; [18] 96% | [6]; at 100.0 µM 77% | [7]; [18] 95% | [9]; [18] 73% | [10]; [18] 81% | [11]; at 33.0 µM 86% | [11]; at 100.0 µM 95% | [12]; at 33.0 µM 72% | [12]; at 100.0 µM 93% | [13]; at 11.0 µM 79% | [13]; at 33.0 µM 92% | [13]; at 100.0 µM 96% | [14]; [18] 86% | [14]; at 50.0 µM 89.2% | [15]; at 100.0 µM 86%

CC(=O)O/N=C/c1c2ccccc2cc2ccccc12
inactive: [2]; at 1.2 µM -1% | [2]; at 3.7 µM 2% | [2]; at 11.0 µM 0% | [2]; at 33.0 µM 3% | [2]; at 100.0 µM 10% | [3]; at 1.2 µM 14% | [3]; at 3.7 µM 24% | [3]; at 11.0 µM 44% | [3]; at 33.0 µM 64% | [3]; at 100.0 µM 66% | [16]; at 1.2 µM -4% | [16]; at 3.7 µM -3% | [16]; at 11.0 µM -1% | [16]; at 33.0 µM 9% | [16]; at 100.0 µM 20% | [4]; at 1.2 µM 0% | [4]; at 3.7 µM 1% | [4]; [17] 55% | [4]; at 11.0 µM 5% | [4]; at 33.0 µM 20% | [4]; at 50.0 µM 15.2% | [4]; at 100.0 µM 62% | [5]; at 1.2 µM -3% | [5]; at 3.7 µM 2% | [5]; [17] 4% | [5]; at 11.0 µM 7% | [5]; at 33.0 µM 20% | [5]; [18] 18% | [5]; at 50.0 µM 8.65%
active: [4]; [18] 90%

From PubChem BioAssay (NCI)
